Test results: PubChem BioAssay (Tox21)
Records with an inconclusive call do not appear. Where a call stands in place of a potency, no number is given. Values without a mark were called inactive. Active and inactive are the calls of the source. Calls come from the whole dose curve; as a rule, active = well fitted activation curve with a large enough effect in the signal ratio in the repeat runs (not every such curve was filed as active); inconclusive = weak or mixed curves, or effect the other way; inactive = flat fitted curve, though single readings scatter; the % refers to the signal ratio.

target: Estrogen receptor beta (Homo sapiens) (UniProt Q92731); assay: qHTS assay to identify small molecule agonists of the estrogen receptor beta (ER-beta) signaling pathway (AID 1259377); details: ER-beta-UAS-bla HEK293T, beta-lactamase FRET ratio, 16 h; series mostly up to 92.4 µM
Sequence (Q92731 whole entry, looked up): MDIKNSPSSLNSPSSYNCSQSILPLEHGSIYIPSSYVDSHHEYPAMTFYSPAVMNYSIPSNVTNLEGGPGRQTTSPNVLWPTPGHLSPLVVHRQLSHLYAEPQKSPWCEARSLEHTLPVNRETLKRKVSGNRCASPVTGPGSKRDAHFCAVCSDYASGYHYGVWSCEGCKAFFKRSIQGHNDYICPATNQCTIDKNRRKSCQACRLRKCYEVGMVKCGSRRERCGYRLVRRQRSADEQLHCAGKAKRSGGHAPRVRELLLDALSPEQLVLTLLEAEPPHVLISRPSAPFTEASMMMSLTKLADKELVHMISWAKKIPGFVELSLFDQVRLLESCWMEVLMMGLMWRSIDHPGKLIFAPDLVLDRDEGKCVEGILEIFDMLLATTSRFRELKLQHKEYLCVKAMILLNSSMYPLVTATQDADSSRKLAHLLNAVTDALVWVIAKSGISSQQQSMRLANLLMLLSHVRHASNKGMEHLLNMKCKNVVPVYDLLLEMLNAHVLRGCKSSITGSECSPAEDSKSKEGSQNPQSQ
Text: U.S. Tox21 Program National Center for Advancing Translational Sciences [NCATS] NIH Chemical Genomics Center [NCGC] U.S. Environmental Protection Agency [EPA] National Institutes of Environmental Health Sciences [NIEHS] National Toxicology Program [NTP] U.S. Food and Drug Administration [FDA] Tox21 Assay Overview: Estrogen receptor (ER), a nuclear hormone receptor, plays an important role in development, metabolic homeostasis and reproduction. Two subtypes of ER, ER-alpha and ER-beta, have similar expression patterns with some uniqueness in both types. Endocrine disrupting chemicals (EDCs) and their interactions with steroid hormone receptors like ER causes disruption of normal endocrine function. To identify the compounds that activate ER signaling, an ER beta-UAS-bla GripTite cell line (Life technologies, Madison, WI, USA) containing a beta-lactamase reporter gene under the control of an Upstream Activator Sequence (UAS) was used to screen Tox21 10K compound library.
Tox21 Assay Protocol Summary: ER-beta-UAS-bla HEK293T cells were dispensed at 2,000 cells/5 uL of assay medium containing 2% charcoal stripped FBS per well into black wall/clear-bottom 1536-well plates using a Multidrop Combi (ThermoFisher Scientific, Waltham, MA) dispenser. After the assay plates were incubated at a 37C and 5% CO2 for 6 hr, 23 nL of compounds dissolved in DMSO, positive controls or DMSO only was transferred to the assay plate by a Pintool station (Kalypsys, San Diego, CA). The plates were incubated at 37C and 5% CO2 for 16 hr. Then 1 uL of LiveBLAzerTM B/G FRET substrate was added using a BioRAPTR FRD (Flying Reagent Dispenser, Aurora Discovery, San Diego, CA). After the plates were incubated at room temperature for 2 hours, fluorescence intensity was measured by an Envision plate reader (PerkinElmer, Shelton, CT).
Potency is the fitted concentration of half-maximal effect.

SMILES | Potency | activation
CC(=O)c1ccc2c(c1)N(CCCN(C)C)c1ccccc1S2 | inactive | 
C[C@H](CCC(=O)O)[C@H]1CC[C@H]2[C@@H]3CC[C@@H]4C[C@H](O)CC[C@]4(C)[C@H]3C[C@H](O)[C@]12C | inactive | 
CC1=CCCC(C)(C)C12CCC(C)O2 (stereo not given) | inactive | 
CC(CSC(=O)c1ccccc1)C(=O)N1C[C@@H](Sc2ccccc2)C[C@H]1C(=O)O (stereo not given in full) |  | -2.37% [at 19 µM]
COc1ccc(-c2nc3ccc(C4=NNC(=O)CC4C)cc3[nH]2)cc1 (stereo not given) | inactive | 
CCO[Si](CCCCl)(OCC)OCC | inactive | 
CC(C)Nc1ccc(NC(C)C)c2c1C(=O)c1ccccc1C2=O | inactive | 
CCOC(=O)C(O)c1ccccc1 (stereo not given) | inactive | 
CC1(c2ccccc2)OC(C(=O)O)=CC1=O (stereo not given) | inactive | 
COCC(C)OC(C)=O (stereo not given) | inactive | 
O=[N+]([O-])c1cccc(S(=O)(=O)O)c1 | inactive | 
CN(C)CCN(Cc1ccsc1)c1ccccn1 | inactive | 
CCCCCCCCCCCCCCCCCCOS(=O)(=O)O | inactive | 
O=[N+]([O-])c1ccc(NCCO)c(OCCO)c1 | inactive | 
C=CC(=O)OCCOc1ccccc1 | inactive | 
Nc1cc(C(=O)O)c(O)c(S(=O)(=O)O)c1 | inactive | 
COc1cc2nc(N3CCN(C(=O)C4COc5ccccc5O4)CC3)nc(N)c2cc1OC (stereo not given) | inactive | 
CCN(CC)c1ccc2c(-c3ccccc3C(=O)O)c3ccc(=[N+](CC)CC)cc-3oc2c1 | inactive | 
COc1ccc(C(=O)N2CCN(CC(=O)N3CCOCC3)CC2)cc1 | inactive | 
CCCCc1nc2cccnc2n1Cc1ccc(-c2ccccc2-c2nnn[nH]2)cc1 | inactive | 

SMILES | Potency | activation
Clc1ccc2c(c1)CCc1cccnc1C2=C1CCNCC1 | inactive | 
c1ccc(-c2ccccn2)nc1 | inactive | 
COC(=O)C1=C(C)NC(COC(N)=O)=C(C(=O)OC(C)C)C1c1cccc(Cl)c1Cl (stereo not given) | inactive | 
O=[N+]([O-])c1ccc2[nH]ncc2c1 | inactive | 
COc1ccc(C(=O)c2ccc(OC)cc2O)c(O)c1 | 48.9 µM (active) | 
C#C[C@]1(O)CC[C@H]2[C@@H]3CCc4cc(OC5CCCC5)ccc4[C@H]3CC[C@@]21C | 6.68 µM (active) | 
Nc1ccc([N+](=O)[O-])c(C(F)(F)F)c1 | inactive | 
COc1cc(Cl)ccc1Oc1ccc(Cl)cc1Cl | inactive | 
CCCCC(=O)OCC(=O)[C@H]1[C@H](C)C[C@H]2[C@@H]3C[C@H](F)C4=CC(=O)C=C[C@]4(C)[C@@]3(F)[C@@H](O)C[C@@]21C | inactive | 
CCCCCCCCCOS(=O)(=O)O | inactive | 
CC(C)=CCC/C(C)=C/CC/C(C)=C/CO | inactive | 
O=C(Cl)c1cc(C(=O)Cl)cc(C(=O)Cl)c1 | inactive | 
CCC(CC)Nc1ccc(C)c(C)c1 | inactive | 
CCCNCC(O)COc1ccccc1C(=O)CCc1ccccc1 (stereo not given) | inactive | 
CCCCCCCCCCCCCCOS(=O)(=O)O | inactive | 
Nc1cccc(S(=O)(=O)c2cccc(N)c2)c1 | inactive | 
CCCCCCCCCCCC(=O)OC[C@@H](O)[C@H]1OC[C@H](OCCO)[C@H]1OCCO | inactive | 
NC(N)=NCCC[C@H](N)C(=O)O |  | -0.985% [at 8.39 µM]
CO[C@@H]1[C@H](OC(=O)/C=C/C=C/C=C/C=C/C(=O)O)CC[C@]2(CO2)[C@H]1[C@@]1(C)O[C@@H]1CC=C(C)C | inactive | 
O=S(=O)(Oc1ccc(Cl)cc1)c1ccccc1 | inactive | 
